Consider seven compounds from PubChem BioAssay (EPA / NIEHS).

Read-out in assay [1]: TIMP metallopeptidase inhibitor 1 (TIMP1), TIMP1 (gene 7076)
Briefly: BSK_hDFCGF_TIMP1: BioMAP Diversity Plus: hDFCGF Assay for TIMP metallopeptidase inhibitor 1 (TIMP1) Biomarker Activity (AID 2283062). As to conditions: primary human foreskin fibroblasts; actives raise or lower the signal. The essentials:
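Human skin fibroblasts (primary), hDFCGF system; compound exposure 24 h; TIMP-1 by ELISA; bidirectional fit vs DMSO negative control; overt cytotoxicity by SRB in parallel wells.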

Read-out in assay [2]: Vascular cell adhesion molecule 1 (VCAM1), VCAM1 (gene 7412)
Briefly: BSK_hDFCGF_VCAM1: BioMAP Diversity Plus: hDFCGF Assay for Vascular cell adhesion molecule 1 (VCAM1) Biomarker Activity (AID 2283065). As to conditions: primary human foreskin fibroblasts; actives raise or lower the signal. The essentials:
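Human foreskin fibroblast primary cells, chemical exposure 24 h; VCAM-1 by ELISA; bidirectional fit, DMSO = negative control/baseline.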

Read-out in assay [3]: Plasminogen activator inhibitor-1 (PAI1), SERPINE1 (gene 5054)
Briefly: BSK_hDFCGF_PAI1: BioMAP Diversity Plus: hDFCGF Assay for Plasminogen activator inhibitor-1 (PAI1) Biomarker Activity (AID 2283066). The note with it: primary human foreskin fibroblasts; actives raise or lower the signal. The method in brief:
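Human skin fibroblast cultures receive chemical for 24 h before PAI-1 is measured by ELISA; signal changes are fitted bidirectionally against DMSO-treated wells.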

Read-out in assay [4]: Intercellular Adhesion Molecule 1 (ICAM1), ICAM1 (gene 3383)
Briefly: BSK_KF3CT_ICAM1: BioMAP Diversity Plus: KF3CT Assay for Intercellular Adhesion Molecule 1 (ICAM1) Biomarker Activity (AID 2283067). The note with it: primary human keratinocytes with fibroblasts; actives raise or lower the signal. The method in brief:
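ICAM-1 levels are measured by ELISA 24 h after dosing a primary human co-culture of keratinocytes and foreskin fibroblasts. Activity in either direction is fitted relative to DMSO vehicle.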

Read-out in assay [5]: Interferon-gamma inducible Protein 10 (IP10), CXCL10 (gene 3627)
Briefly: BSK_KF3CT_IP10: BioMAP Diversity Plus: KF3CT Assay for Interferon-gamma inducible Protein 10 (IP10) Biomarker Activity (AID 2283068). As to conditions: primary human keratinocytes with fibroblasts; actives raise or lower the signal. The method in brief: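 Signal is secreted/surface IP-10 by ELISA in a human primary skin co-culture of keratinocytes and foreskin fibroblasts, taken 24 h post-dosing; DMSO served as negative control.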

Read-out in assay [6]: Interleukin-1 alpha (IL1a), IL1A (gene 3552)
Put plainly: BSK_KF3CT_IL1a: BioMAP Diversity Plus: KF3CT Assay for Interleukin-1 alpha (IL1a) Biomarker Activity (AID 2283070). As to conditions: primary human keratinocytes with fibroblasts; actives raise or lower the signal. The essentials:
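Readout is IL-1a level by ELISA, compared bidirectionally with DMSO as baseline. Cells: human keratinocytes co-cultured with foreskin fibroblasts, harvested 24 h post-dose.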

Read-out in assay [7]: Transforming growth factor beta 1 (TGFb1), TGFB1 (gene 7040)
Put plainly: BSK_KF3CT_TGFb1: BioMAP Diversity Plus: KF3CT Assay for Transforming growth factor beta 1 (TGFb1) Biomarker Activity (AID 2283072). As to conditions: primary human keratinocytes with fibroblasts; actives raise or lower the signal. The method in brief:
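TGF-b1 ELISA on a 24 h dosed co-culture of human keratinocytes and foreskin fibroblasts; cytotoxicity tracked in parallel cultures by SRB staining.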

Read-out in assay [8]: Matrix Metallopeptidase 9 (MMP9), MMP9 (gene 4318)
Briefly: BSK_KF3CT_MMP9: BioMAP Diversity Plus: KF3CT Assay for Matrix Metallopeptidase 9 (MMP9) Biomarker Activity (AID 2283074).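 As to AC50: MMP9 protein level quantified by ELISA in the co-culture.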 As to conditions: primary human keratinocytes with fibroblasts; actives raise or lower the signal. The method in brief: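 Values come from bidirectional fitting relative to DMSO of MMP-9 levels, which were measured by ELISA. Measurements were taken 24 h after chemical dosing of a keratinocyte and foreskin fibroblast co-culture.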

Read-out in assay [9]: urokinase plasminogen activator (uPA), PLAU (gene 5328)
Put plainly: BSK_KF3CT_uPA: BioMAP Diversity Plus: KF3CT Assay for urokinase plasminogen activator (uPA) Biomarker Activity (AID 2283075). The note with it: primary human keratinocytes with fibroblasts; actives raise or lower the signal. The method in brief: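 Values derive from bidirectional fitting against DMSO controls. Keratinocyte/foreskin fibroblast co-cultures received chemical; 24 h later uPA was detected by ELISA, with SRB total-protein staining in parallel wells for overt cytotoxicity.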

Read-out in another assay: CD40, CD40 (gene 958)
Put plainly: BSK_LPS_CD40: BioMAP Diversity Plus: LPS Assay for CD40 Biomarker Activity (AID 2283076). The note with it: primary human HUVEC with PBMC; actives raise or lower the signal. The method in brief:
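Cells were dosed, incubated 24 h, then assayed for CD40 by ELISA. Gain or loss of signal was analysed relative to DMSO controls. The culture paired human umbilical vein endothelium with peripheral blood mononuclear cells.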

Read-out in assay [10]: E-selectin (Homo sapiens) (UniProt P16581)
Briefly: BSK_LPS_Eselectin: BioMAP Diversity Plus: LPS Assay for Eselectin Biomarker Activity (AID 2283077). As to conditions: primary human HUVEC with PBMC; actives raise or lower the signal. The method in brief: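 Primary human vascular co-culture (endothelium plus PBMC) was dosed with chemical, then E-selectin quantified by ELISA at 24 h. Endpoint values derive from bidirectional curve fitting relative to DMSO.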

Read-out in assay [11]: Interleukin-8 (IL8), CXCL8 (gene 3576)
Briefly: BSK_LPS_IL8: BioMAP Diversity Plus: LPS Assay for Interleukin-8 (IL8) Biomarker Activity (AID 2283078). As to conditions: primary human HUVEC with PBMC; actives raise or lower the signal. The method in brief: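 Readout is IL-8 by ELISA, taken 24 h after compounds were added to LPS-stimulated endothelial/PBMC co-cultures. Both increases and decreases relative to DMSO control were scored through bidirectional fitting.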

The nature of assay [12]: BSK_LPS_SRB: Viability Assessment in the BioMAP Diversity Plus: LPS Assay (AID 2283079).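 Also: total protein by sulforhodamine B absorbance as a cytotoxicity measure; measured one day after compound addition; fitted in both directions against DMSO so loss or gain of signal counts.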 The note with it: primary human HUVEC with PBMC. The method in brief:
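Readout is SRB absorbance at 560 nm (0.1% stain, TCA-fixed parallel cultures) as a total-protein cytotoxicity measure. Cells: primary human umbilical vein endothelium plus peripheral blood mononuclear cells, 24 h after chemical exposure; DMSO served as baseline.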

Read-out in assay [13]: Interleukin-1 alpha (IL1a), IL1A (gene 3552)
Put plainly: BSK_LPS_IL1a: BioMAP Diversity Plus: LPS Assay for Interleukin-1 alpha (IL1a) Biomarker Activity (AID 2283080). The note with it: primary human HUVEC with PBMC; actives raise or lower the signal. The method in brief: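 ELISA read-out of IL-1 alpha from a human primary vascular co-culture (endothelium plus PBMC) under LPS, sampled 24 hours post-dosing. Activity was fitted in both directions relative to DMSO controls.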

Read-out in assay [14]: Monocyte Chemoattractant Protein-1 (MCP1), CCL2 (gene 6347)
Put plainly: BSK_LPS_MCP1: BioMAP Diversity Plus: LPS Assay for Monocyte Chemoattractant Protein-1 (MCP1) Biomarker Activity (AID 2283081). As to conditions: primary human HUVEC with PBMC; actives raise or lower the signal. The essentials: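 Human endothelial–PBMC co-cultures were dosed with chemical, then LPS-driven MCP-1 levels were quantified by ELISA at 24 h. Activity in either direction was fitted versus DMSO negative control.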

Assay [15] is described as follows: BSK_KF3CT_SRB: Viability Assessment in the BioMAP Diversity Plus: KF3CT Assay (AID 2283069).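 Also: read 24 h after compound addition; fitted for both signal gain and loss against DMSO baseline.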 As to conditions: primary human keratinocytes with fibroblasts. The method in brief: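 Overt cytotoxicity is assessed as total protein by sulforhodamine B staining in parallel human skin co-cultures at 24 h after dosing. DMSO serves as negative control and baseline.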

Read-out in assay [16]: TIMP metallopeptidase inhibitor 2 (TIMP2), TIMP2 (gene 7077)
Briefly: BSK_KF3CT_TIMP2: BioMAP Diversity Plus: KF3CT Assay for TIMP metallopeptidase inhibitor 2 (TIMP2) Biomarker Activity (AID 2283071). The note with it: primary human keratinocytes with fibroblasts; actives raise or lower the signal. The method in brief: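 Measurements come from ELISA detection of TIMP-2 at 24 hours in a dosed human keratinocyte and foreskin fibroblast co-culture. DMSO serves as negative control and baseline.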

Read-out in assay [17]: C-C motif chemokine 2 (Homo sapiens) (UniProt P13500)
Briefly: BSK_KF3CT_MCP1: BioMAP Diversity Plus: KF3CT Assay for Monocyte Chemoattractant Protein 1 (MCP1/CCL2) Biomarker Activity (AID 2283073). As to conditions: primary human keratinocytes with fibroblasts; actives raise or lower the signal. The method in brief:
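ELISA readout of MCP-1 after 24 h chemical dosing of a human skin primary co-culture of keratinocytes and foreskin fibroblasts. Activity was fitted in both directions against DMSO.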

Calls of active or inactive are those of the source. The calls were made as follows: active = hit-call score of the fitted dose curve at least 0.9, where 1 is the maximum; inactive = score below 0.9.

Chain of E-selectin (Homo sapiens) (P16581 whole entry, looked up): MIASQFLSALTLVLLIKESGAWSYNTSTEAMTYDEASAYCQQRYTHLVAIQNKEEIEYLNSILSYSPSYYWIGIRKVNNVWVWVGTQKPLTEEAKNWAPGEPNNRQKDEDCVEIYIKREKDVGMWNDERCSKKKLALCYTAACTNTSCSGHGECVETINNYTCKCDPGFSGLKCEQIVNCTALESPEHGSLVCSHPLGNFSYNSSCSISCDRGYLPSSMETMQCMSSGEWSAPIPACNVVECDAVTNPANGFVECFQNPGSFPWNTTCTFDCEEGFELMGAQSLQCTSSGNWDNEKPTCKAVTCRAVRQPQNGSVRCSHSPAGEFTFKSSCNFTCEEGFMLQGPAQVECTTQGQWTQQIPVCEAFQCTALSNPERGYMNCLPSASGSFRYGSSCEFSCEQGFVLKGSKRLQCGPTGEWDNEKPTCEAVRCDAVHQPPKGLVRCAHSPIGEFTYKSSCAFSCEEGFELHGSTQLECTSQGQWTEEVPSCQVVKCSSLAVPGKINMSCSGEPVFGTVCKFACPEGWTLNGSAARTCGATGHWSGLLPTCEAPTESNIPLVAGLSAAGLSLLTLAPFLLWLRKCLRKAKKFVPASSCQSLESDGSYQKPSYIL

Usually AC50 stands for the midpoint of the concentration-response curve, whichever way the signal moves. Take `CCCCCCC(C=O)=Cc1ccccc1`: the result in assay [1], in assay [3], in assay [4], in assay [6], in assay [7] and in [8] was inactive. In addition, the outcome was “inactive” in assay [9]; “inactive” in the assay with CD40, CD40 (gene 958); “inactive” in [10]; “inactive” in [14]. In addition, the AC50 in assay [2] is 32 µM (active); in assay [5], 30.5 µM (active); in [11] it was 30.2 µM (active); in assay [12], 29.3 µM (active); in [13], 33.6 µM (active).
Consider `NC(=Nc1ccccc1)Nc1ccccc1`, for which the result in assay [1], in assay [2], in assay [3], in [4], in [5] and in assay [15] was inactive. The result in assay [6], in assay [16], in assay [7], in assay [17], in [8] and in assay [9] was inactive. The outcome with CD40, CD40 (gene 958) is “inactive”; in [10] it was “inactive”; in assay [13], “inactive”; in [14], “inactive”.
As to `CN(C)CCCN(C)CCCN(C)C`, the outcome in [1], in assay [2], in assay [3], in [4], in assay [5] and in assay [15] was inactive. For the same compound, the result in [6], in assay [16], in assay [7], in assay [8], in assay [9] and in [10] was inactive. Also, the outcome in assay [11], in assay [13] and in assay [14] was inactive.
For the compound `CCc1nc(N)nc(N)c1-c1ccc(Cl)cc1`, the result in assay [1], in assay [2], in assay [3], in [4], in assay [5] and in assay [15] was inactive. In addition, the outcome in assay [6], in [16], in assay [7], in [17], in assay [8] and in assay [9] was inactive. Besides, the outcome was “inactive” with CD40, CD40 (gene 958); “inactive” in assay [10]; “inactive” in assay [12]; “inactive” in [13]; “inactive” in assay [14].
For the compound `O=C1c2c(O)cccc2Cc2cccc(O)c21`, the outcome in assay [1] was “inactive”; in [3], “inactive”; in [15] it was “inactive”; with CD40, CD40 (gene 958), “inactive”; in [10], “inactive”; in assay [12], “inactive”. In addition, the result in assay [13] and in [14] was inactive. Also, the AC50 was 20 µM (active) in assay [2]; 25.1 µM (active) in [4]; 28.8 µM (active) in [5]; 18.9 µM (active) in assay [6]; 24.6 µM (active) in assay [7]; 20 µM (active) in assay [17]. Further, the figures for the AC50 in [8] and in assay [9] were 10.2 µM (active) and 27.8 µM (active), respectively.
On to `Cc1occc(=O)c1O`, for which the result in assay [1], in [2], in assay [3], in assay [4], in assay [5] and in assay [15] was inactive. Moreover, the outcome was “inactive” in assay [6]; “inactive” in assay [7]; “inactive” in assay [17]; “inactive” in assay [8]; “inactive” in assay [9]; “inactive” in the assay with CD40, CD40 (gene 958). Further, the outcome in assay [10], in assay [11], in [13] and in assay [14] was inactive.
Take `O=Cc1ccccc1C=O`: the result in assay [1], in assay [2], in [3], in assay [4], in [5] and in [6] was inactive. For the same compound, the outcome in assay [16] was “inactive”; in assay [7], “inactive”; in [17] it was “inactive”; in assay [8], “inactive”; in [9], “inactive”; with CD40, CD40 (gene 958) it was “inactive”. The result in assay [10], in assay [11], in [12], in [13] and in [14] was inactive.
